From PubChem BioAssay AID488840 (Broad Institute, 2010)
Screen size: about 1,400 compounds; about 45 (3%) were called active. The list is a sample of the results. Potency and affinity values are given separately. Unmarked numbers belong to inactive results.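 The calls were made as follows: active = half-maximal dose of signal decrease from fit no higher than ten times the top valid tested dose; inconclusive = fit invalid, or curve flat with 30 to 70% inhibition; inactive = the rest.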

molecular target: Lysine-specific demethylase 4A (Homo sapiens) (UniProt O75164); assay: JMJD2A histone demethylase inhibitors, dose response, selectivity assay for GASC-1 inhibitor project, biochemical, DELFIA europium, cherry-picked samples (AID 488840); settings: GST-JMJD2A(1-420) H3K9me3 demethylation; series mostly up to 6 µM; activity change, negative = inhibition: at the top concentration;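 also: europium signal reports the dimethyl H3K9 product detected by antibody so inhibitors lower it; 0% = median of neutral control wells and -100% = median of positive control wells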
Sequence (O75164 whole entry, looked up): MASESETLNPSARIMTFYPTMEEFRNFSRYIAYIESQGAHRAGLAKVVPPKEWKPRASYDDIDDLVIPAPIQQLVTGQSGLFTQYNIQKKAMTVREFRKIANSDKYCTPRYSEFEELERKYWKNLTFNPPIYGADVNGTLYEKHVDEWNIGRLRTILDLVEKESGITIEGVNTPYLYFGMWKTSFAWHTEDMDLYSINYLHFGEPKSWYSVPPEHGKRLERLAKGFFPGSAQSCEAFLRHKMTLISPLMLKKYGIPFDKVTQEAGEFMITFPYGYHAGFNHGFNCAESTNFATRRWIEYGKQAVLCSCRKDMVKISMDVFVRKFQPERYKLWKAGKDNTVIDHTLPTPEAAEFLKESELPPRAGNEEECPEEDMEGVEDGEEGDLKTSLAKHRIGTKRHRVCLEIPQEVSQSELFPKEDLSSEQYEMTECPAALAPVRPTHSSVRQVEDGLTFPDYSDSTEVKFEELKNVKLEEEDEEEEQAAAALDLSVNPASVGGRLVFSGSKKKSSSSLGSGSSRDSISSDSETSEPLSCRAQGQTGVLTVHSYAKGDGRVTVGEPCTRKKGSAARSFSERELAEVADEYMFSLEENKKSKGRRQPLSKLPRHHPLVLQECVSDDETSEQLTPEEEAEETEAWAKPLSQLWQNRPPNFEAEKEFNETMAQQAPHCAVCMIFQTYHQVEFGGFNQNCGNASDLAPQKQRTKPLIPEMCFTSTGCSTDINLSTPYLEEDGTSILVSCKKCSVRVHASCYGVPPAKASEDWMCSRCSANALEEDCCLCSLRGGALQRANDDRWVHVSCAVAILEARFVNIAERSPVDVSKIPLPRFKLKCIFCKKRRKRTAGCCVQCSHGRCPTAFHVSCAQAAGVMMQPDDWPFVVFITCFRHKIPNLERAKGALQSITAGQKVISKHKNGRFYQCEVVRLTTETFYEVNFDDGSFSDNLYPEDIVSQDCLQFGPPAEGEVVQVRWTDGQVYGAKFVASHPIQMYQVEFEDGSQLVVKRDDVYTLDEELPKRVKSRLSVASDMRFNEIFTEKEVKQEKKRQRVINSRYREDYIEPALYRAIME

Compound	activity change, negative = inhibition [%]
COc1ccc(/C=N/N(C)c2cc(=O)n(C)c(=O)[nH]2)cc1OC	8.31
Nc1ccc(S(=O)(=O)NC2(C(F)(F)F)NC(=O)N(c3ccc(F)cc3)C2=O)cc1 (stereo not given)	0.62
COc1ccc(N(Cc2cc3cccc(C)c3[nH]c2=O)S(C)(=O)=O)cc1	-0.361
O=C(Nc1ccccc1)N(CCc1nc2ccccc2[nH]1)C1CCCC1	-5.44
COc1ccc(NC(=O)NCCCCc2ccccc2)c(OC)c1	6.33
O=C(Cn1cnc2c(OCc3ccccc3)ncnc21)NCCCc1ccccc1	-1.3
Cc1cc(NC(=O)CCC(=O)N(c2ccccc2)C2(C(=O)NC3CCCCC3)CCCC2)no1	-3.43
Cc1cnc(NC(=O)c2ccc(-c3nc4ccccc4s3)o2)s1	1.03
Cn1c(/N=C/c2cc(Cl)ccc2O)nc2ccccc21	4.98
O=C(COC(=O)C1(c2ccc(Cl)cc2)CCCC1)NC1CCS(=O)(=O)C1 (stereo not given)	4.75
O=C(CSc1nnc(CNC(=O)c2c(F)cccc2Cl)o1)Nc1ccc2c(c1)OCCO2	0.72
COc1ccc(-c2nn3c(-c4ccco4)nnc3s2)cc1OC	13.3
CC(C)(C)n1nc2c(c1NC(=O)c1ccc(Br)o1)CS(=O)C2 (stereo not given)	-1.29
O=C(Nc1ccc(-c2nc3ncccc3o2)cc1)c1ccc(Br)o1	-1.12
CCn1c(CCn2ccnc2C)n[nH]c1=S	0.682
COC(=O)c1cc(S(=O)(=O)N2CCN(c3ccc(F)cc3)CC2)c[nH]1	-2.52
COc1ccc(/C=N/n2c(=O)[nH]c3c([nH]c4ccc(Br)cc43)c2=O)cc1CN1CCOCC1	2.87
COc1ccc(S(=O)(=O)N(C)C[C@H]2Oc3ccc(NC(=O)Cn4cnnn4)cc3C(=O)N([C@H](C)CO)C[C@@H]2C)cc1	-2.83
C=CCNCCOc1cccc(Br)c1	-3.77
O=C(NCc1ccccn1)c1cn(Cc2ccccc2)nn1	-6.48
CC(=O)Nc1ccc(NC(=O)Cn2cnc3c(cnn3C(C)(C)C)c2=O)cc1	-13.6
Cc1ccc(S(=O)(=O)N2[C@@H](c3ccc(C#N)cc3)C(C(=O)O)=C[C@H]2C(C)(C)C)cc1	-3.84
CC[C@@]1(C(=O)OC)N[C@H](CN(C)C(=O)Nc2ccc(Cl)cc2)[C@@H]2C(=O)N(Cc3ccccc3)C(=O)[C@@H]21	3.72
O=C(c1cc2ccccc2oc1=O)N1CCN(CCc2ccccc2)CC1	1.84
Cc1cccc(OCc2nnc(SCC(=O)Nc3cccc(C(=O)N4CCOCC4)c3)o2)c1C	-0.255
N=c1n(CC(=O)c2cccc([N+](=O)[O-])c2)c2ccccc2n1Cc1ccccc1	1.29
Nc1cccc(C(=O)Nc2ccco2)c1	-3.86
COc1cc2[nH]c(=O)n(CCCCCC(=O)NCCCN3CCCC3=O)c(=O)c2cc1OC	1.66

Compound	activity change, negative = inhibition [%]
Cc1ccc(CNC(=O)Cc2ccc(-c3ccccc3)cc2)cc1	6.79
CC(=O)c1sc(NC(=O)c2ccc(C)cc2)nc1C	-7.38
CCN1CCC(=NNC(=O)c2ccc(C)c([N+](=O)[O-])c2)CC1	0.261
Cc1ccc(C2CC(c3ccccc3)=NN2C(=S)Nc2ccccc2)o1 (stereo not given)	3.02
CC(C)C[C@H](NC(=O)N1CCCCCC1)C(=O)O	0.718
O=C(NNC(=O)c1cccs1)c1ccc([N+](=O)[O-])cc1	-5.67
CC1=NN(C(N)=S)C(=O)C1N=Nc1c(C)cc(C)cc1C (stereo not given)	3.02
Cc1ccccc1CNc1nnnn1C	-0.727
C=CCn1c(O)c(N=Nc2ccccc2C)c2ccccc21	-6.46
COC(=O)c1cc(NC(=O)CSc2nncn2C)cc(C(=O)OC)c1	0.678
COC(C/C=C\[C@H](O)[C@H](C)OCc1ccccc1)OC	2.1
CC(C)(C)OC(=O)C[C@@H]1C/C=C\C[C@H](CC(=O)N[C@H](CO)Cc2ccccc2)C(=O)N[C@@H](Cc2ccccc2)COC1=O	0.0527
C[C@H](CO)N1C[C@H](C)[C@@H](CN(C)Cc2ccc(Cl)c(Cl)c2)Oc2c(NS(=O)(=O)c3cn(C)cn3)cccc2C1=O	-0.723
CCOCCCNC(=O)c1c[nH]c2ccc(C)cc2c1=O	0.456
Cc1ccccc1CN1C(=O)C(O)(CC(=O)c2ccncc2)c2ccccc21 (stereo not given)	-4.55
Cc1ccc(CNC(=O)[C@@H](NC(=O)Cc2ccccc2)C(C)C)cc1	2.23
O=C(Cc1ccccc1)NC1(O)C(=O)c2ccccc2C1=O	-4.47
COc1ccc(OCC(=O)N/N=C/C(C)=C/c2ccco2)c(Br)c1	-1.99
COc1ccc(OC)c(/C=C2\SC(=S)N(Cc3cccnc3)C2=O)c1	0.643
COc1ccccc1N1CCN(C(=O)CSc2nc(C)cc(=O)[nH]2)CC1	-2.92
COc1ccc(-c2nnc(SC(C)C(=O)NCc3ccc4c(c3)OCO4)n2Cc2ccco2)cc1 (stereo not given)	5.3
CCN(CC)C(=O)N1CCc2ccccc2C1CN1C(=O)c2ccccc2C1=O (stereo not given)	-1.77
C=CCc1c(C)nc(SC(C)C)[nH]c1=O	-9.55
O=C(Cn1cnc2c(OCc3ccccc3)ncnc21)N1CCN(c2ccccn2)CC1	-3.78
CC(C)(O)[C@H](O)Cc1cc2ccc(=O)oc2cc1O[C@@H]1O[C@H](CO)[C@@H](O)[C@H](O)[C@H]1O	-0.509
CC(=O)c1ccc(O[C@@H]2O[C@H](CO)[C@@H](O)[C@H](O)[C@H]2O)cc1	-4.17
COC(C(=O)Nc1ccc(NC(=O)C(OC)c2ccccc2)cc1)c1ccccc1 (stereo not given)	3.15
